Test results from PubChem BioAssay (NCI).
Several values for one entry are separate records, joined by “and”; a condition that tells them apart may be missing. Equal values may be shown once. About 83,000 compounds went through this panel and 20% of them were active in at least one assay; those are over-represented in the sample as a whole.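 Cell lines were cultured in 96-well plates, exposed to a single compound concentration, and assessed for percent growth 48 hours later.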 Activity calls are given as the source filed them. How the source made its calls: active means growth percent below 10; inactive means the rest. Starred links: 1 amine or outer side, 2 acyl side, 3 side chain; linkers in the order of their positions; H or OH if unused. Positions of bridges follow the written chain, without caps; N, C: chain ends. Non-standard residues stand in square brackets, D forms with d. Residues, ends and D or L forms follow the SMILES beside them. Chains are numbered I, II in the order given. Actinocin(9to1) = Cc1c2oc3c(C)ccc(C(=O)[*:1])c3nc-2c(C(=O)[*:2])c(N)c1=O; aThr = C[C@H](O)[C@H](N)C(=O)O; NMeV = CN[C@H](C(=O)O)C(C)C; Sar = CNCC(=O)O

Legend:
Test in all cases: NCI-60 one-dose screen, 48 h (100 = growth as untreated, 0 = no growth, -100 = all killed)
NCI-H23 lung = system: NCI-H23 lung
NCI-H226 lung = system: NCI-H226 lung
NCI-H322M lung = system: NCI-H322M lung
HOP-62 NSCLC = system: HOP-62 NSCLC
NCI-H460 lung = system: NCI-H460 lung
HOP-92 NSCLC = system: HOP-92 NSCLC
NCI-H522 lung = system: NCI-H522 lung
A549/ATCC NSCLC = system: A549/ATCC NSCLC
786-0 renal = system: 786-0 renal
COLO 205 colon = system: COLO 205 colon
DU-145 prostate = system: DU-145 prostate
K-562 leukemia = system: K-562 leukemia
MALME-3M melanoma = system: MALME-3M melanoma
MDA-MB-231 breast = system: MDA-MB-231 breast
RXF 393 renal = system: RXF 393 renal
SF-268 CNS = system: SF-268 CNS
SF-295 CNS = system: SF-295 CNS
SF-539 CNS = system: SF-539 CNS
UACC-257 melanoma = system: UACC-257 melanoma
M14 melanoma = system: M14 melanoma

Measured: growth

Cc1c2oc3c(C)ccc(C(=O)N[C@@H]4C(=O)N[C@H](C(C)C)C(=O)N5CCC[C@H]5C(=O)N(C)CC(=O)N(C)[C@@H](C(C)C)C(=O)O[C@H]4C)c3nc-2c(C(=O)N[C@@H]2C(=O)N[C@H](C(C)C)C(=O)N3CCC[C@H]3C(=O)N(C)CC(=O)N(C)[C@@H](C(C)C)C(=O)O[C@H]2C)c(N)c1=O (I: [aThr][dV]P[Sar][NMeV] / II: [aThr][dV]P[Sar][NMeV]; ester I:1-I:C, II:1-II:C; linker I:N-II:N via Actinocin(9to1))
inactive: NCI-H23 lung; 0.0025 µM 53.2% | NCI-H226 lung; 0.0025 µM 57.3% | NCI-H322M lung; 0.0025 µM 64.7% | HOP-62 NSCLC; 0.0025 µM 41.2% | NCI-H460 lung; 0.0025 µM 16.7% | HOP-92 NSCLC; 0.0025 µM 50.7% | NCI-H522 lung; 0.0025 µM 33.9% | A549/ATCC NSCLC; 0.0025 µM 36.8% | 786-0 renal; 0.0025 µM 41.8% | COLO 205 colon; 0.0025 µM 44.2% | DU-145 prostate; 0.0025 µM 41.6% | K-562 leukemia; 0.0025 µM 18.8% | MALME-3M melanoma; 0.0025 µM 66.3% | MDA-MB-231 breast; 0.0025 µM 64.2% | RXF 393 renal; 0.0025 µM 31.1% | SF-268 CNS; 0.0025 µM 46.1% | SF-295 CNS; 0.0025 µM 62.4% | SF-539 CNS; 0.0025 µM 25.5% | UACC-257 melanoma; 0.0025 µM 30.6%
active: NCI-H23 lung; 10 µM -50.9% | NCI-H226 lung; 10 µM -12.4% | NCI-H322M lung; 10 µM 7.68% | HOP-62 NSCLC; 10 µM -16.9% | NCI-H460 lung; 10 µM -22.4% | HOP-92 NSCLC; 10 µM -16.3% | NCI-H522 lung; 10 µM -38.4% | A549/ATCC NSCLC; 10 µM -38.9% | 786-0 renal; 10 µM -3.24% | COLO 205 colon; 10 µM -56.7% | DU-145 prostate; 10 µM -30.5% | K-562 leukemia; 10 µM 0.49% | MALME-3M melanoma; 10 µM -61.4% | MDA-MB-231 breast; 10 µM -2.13% | RXF 393 renal; 10 µM -45.9% | SF-268 CNS; 10 µM -9.34% | SF-295 CNS; 10 µM -8.12% | SF-539 CNS; 10 µM -54.7% | UACC-257 melanoma; 10 µM -29.8%

Nc1ccc2cc(Br)c3ccccc3c2c1
inactive: NCI-H23 lung; 10 µM 69.5% | NCI-H226 lung; 10 µM 59.4% | NCI-H322M lung; 10 µM 64.7% | HOP-62 NSCLC; 10 µM 80.9% | NCI-H460 lung; 10 µM 54.1% | HOP-92 NSCLC; 10 µM 75.3% | NCI-H522 lung; 10 µM 86.9% | A549/ATCC NSCLC; 10 µM 63% | 786-0 renal; 10 µM 54.8% | COLO 205 colon; 10 µM 115% | DU-145 prostate; 10 µM 61.8% | K-562 leukemia; 10 µM 31.7% | MALME-3M melanoma; 10 µM 97.8% | SF-268 CNS; 10 µM 68.9% | SF-295 CNS; 10 µM 21% | SF-539 CNS; 10 µM 47.9% | UACC-257 melanoma; 10 µM 90.1% | M14 melanoma; 10 µM 78.5%
active: RXF 393 renal; 10 µM 4.19%

BrC/C=C/C[P+](c1ccccc1)(c1ccccc1)c1ccccc1
inactive: NCI-H23 lung; 10 µM 84.2% | NCI-H226 lung; 10 µM 76.2% | NCI-H322M lung; 10 µM 96.5% | HOP-62 NSCLC; 10 µM 27.4% | NCI-H460 lung; 10 µM 57.4% | HOP-92 NSCLC; 10 µM 60.4% | NCI-H522 lung; 10 µM 40% | A549/ATCC NSCLC; 10 µM 44% | 786-0 renal; 10 µM 46.2% | COLO 205 colon; 10 µM 16.5% | DU-145 prostate; 10 µM 39.7% | K-562 leukemia; 10 µM 17.5% | MALME-3M melanoma; 10 µM 60.6% | MDA-MB-231 breast; 10 µM 77.4% | RXF 393 renal; 10 µM 81.8% | SF-268 CNS; 10 µM 58.7% | SF-295 CNS; 10 µM 38.2% | SF-539 CNS; 10 µM 10% | UACC-257 melanoma; 10 µM 47.9% | M14 melanoma; 10 µM 49.9%

O=c1[nH]cc(F)c(=O)[nH]1
inactive: NCI-H23 lung; 10 µM 55% and 55.2% | NCI-H23 lung; 25 µM 39% | NCI-H23 lung; 50 µM 41.6% | NCI-H226 lung; 10 µM 85.2% and 94.1% | NCI-H226 lung; 25 µM 69.5% | NCI-H322M lung; 10 µM 62.5% and 58.5% | NCI-H322M lung; 25 µM 59.5% | NCI-H322M lung; 50 µM 48.6% | HOP-62 NSCLC; 10 µM 46.6% and 82.3% | HOP-62 NSCLC; 25 µM 47.8% | HOP-62 NSCLC; 50 µM 42.4% | NCI-H460 lung; 10 µM 16% and 20% | NCI-H460 lung; 25 µM 13% | NCI-H460 lung; 50 µM 13.9% | HOP-92 NSCLC; 10 µM 87.3% and 49.3% | HOP-92 NSCLC; 25 µM 50.6% | HOP-92 NSCLC; 50 µM 75.7% | NCI-H522 lung; 10 µM 62.1% and 62.2% | NCI-H522 lung; 25 µM 58% | A549/ATCC NSCLC; 25 µM 34.2% | A549/ATCC NSCLC; 50 µM 31.2% | 786-0 renal; 10 µM 64.2% and 62.2% | 786-0 renal; 25 µM 48.7% | 786-0 renal; 50 µM 59% | COLO 205 colon; 10 µM 51.4% and 39.4% | COLO 205 colon; 25 µM 40.2% | COLO 205 colon; 50 µM 33.5% | DU-145 prostate; 10 µM 57.4% and 65.3% | DU-145 prostate; 25 µM 35.5% | DU-145 prostate; 50 µM 20.5% | K-562 leukemia; 10 µM 64.6% and 69.4% | K-562 leukemia; 25 µM 42.3% | K-562 leukemia; 50 µM 41.5% | MALME-3M melanoma; 10 µM 53.1% and 69.9% | MALME-3M melanoma; 25 µM 58.2% | MALME-3M melanoma; 50 µM 53.7% | MDA-MB-231 breast; 10 µM 96.2% and 84.6% | MDA-MB-231 breast; 25 µM 78.1% | MDA-MB-231 breast; 50 µM 77.2% | RXF 393 renal; 10 µM 63.4% and 10.7% | RXF 393 renal; 25 µM 34.3% | RXF 393 renal; 50 µM 54.4% | SF-268 CNS; 10 µM 81.3% and 91.9% | SF-268 CNS; 25 µM 59% | SF-268 CNS; 50 µM 47.7% | SF-295 CNS; 10 µM 77% and 100% | SF-295 CNS; 25 µM 69.1% | SF-295 CNS; 50 µM 90.5% | SF-539 CNS; 50 µM 22.8% | UACC-257 melanoma; 10 µM 73.1% and 22.6% | UACC-257 melanoma; 25 µM 19.5% | UACC-257 melanoma; 50 µM 53.5% | M14 melanoma; 10 µM 64% and 28.9% | M14 melanoma; 50 µM 42.4%
active: A549/ATCC NSCLC; 10 µM -11.5% | SF-539 CNS; 10 µM -0.0094% and -4.58% | SF-539 CNS; 25 µM -19.6%

N#C/C(=C1C=C/C(=N\O)C(Cl)=C\1)c1ccccc1
active: SF-295 CNS; 10 µM -32.2% | SF-539 CNS; 10 µM 2.46%
inactive: NCI-H23 lung; 10 µM 82.8% | NCI-H226 lung; 10 µM 87.8% | NCI-H322M lung; 10 µM 55.3% | HOP-62 NSCLC; 10 µM 33.2% | NCI-H460 lung; 10 µM 14.3% | HOP-92 NSCLC; 10 µM 38.3% | A549/ATCC NSCLC; 10 µM 31.2% | 786-0 renal; 10 µM 43% | COLO 205 colon; 10 µM 38.3% | DU-145 prostate; 10 µM 40.2% | K-562 leukemia; 10 µM 20.9% | MALME-3M melanoma; 10 µM 58.7% | MDA-MB-231 breast; 10 µM 20.6% | RXF 393 renal; 10 µM 43.9% | SF-268 CNS; 10 µM 27% | M14 melanoma; 10 µM 46%
